Data on 14 molecules can be found in PubChem BioAssay (NCI).

Compounds without any hit were thinned out: in the full panel of roughly 83,000, 20% have a hit.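 Each cell line was grown in a 96-well plate and treated with one concentration of compound for 48 hours. Values below 10 were considered active.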 Unmarked numbers belong to inactive results. The source made the active and inactive calls.

The subject of this experiment is MALME-3M melanoma. The experiment is described as follows: NCI-60 one-dose screen, 48 h (100 = growth as untreated, 0 = no growth, -100 = all killed). The conditions noted are these: 10 µM unless noted.
With `CC(=O)O[C@H]1CC[C@]2(C)[C@H]3CC=C4[C@@H]5CC(C)(C)CC[C@]5(C(=O)OCC(COC(=O)C(Cl)Cl)(COC(=O)C(Cl)Cl)NC(=O)C(Cl)Cl)CC[C@@]4(C)[C@]3(C)CC[C@H]2C1(C)C`, the growth was 83.1%.

As to `Clc1ccc(Cl)c(N=Cc2ccc3c(c2)OCO3)c1`, the growth is 111%.

Regarding `CCN(CC)c1ccc2c(cc1=O)[C@@H](NC(C)=O)CCc1cc(OC)c(OC)c(OC)c1-2`, the growth is 99%.

For the molecule `COc1ccc(CNc2c3ccccc3nc3ccc(OC)cc23)cc1`, the growth was 7.06% (active).

On to `NC(=O)c1ccc[n+](Cc2ccccc2)c1`, for which the growth is 75.4%.

As for `N/N=C(\C(=N\N)c1ccccc1)c1ccccc1`, the growth is 88%.

`CC1=C(O)C(=O)CC1`: the growth was 104%.

As for `CCN(CC)CCCC(C)Nc1ccnc2ccc(Oc3ccccc3)cc12` (centres undefined), the growth is -38.6% (active).

On to `COc1cc2ncnc(Nc3ccc(S(=O)(=O)Nc4nccs4)cc3)c2cc1OCCCN1CCOCC1`, for which the growth was 99.8%.

Consider `CC(=O)Cc1ccccn1`, for which the growth was 106%.

In the case of `CC1OC(n2c3ccccc3c3c4c(c5c6ccccc6[nH]c5c32)C(=O)N(CCN[C@H]2CCC[C@@H]2N)C4=O)CC(O)C1O` (some centres undefined), the growth was 45.3%.

Turning to `O=C(C(=O)N1CCCC1)c1cn(CCCn2cc(C(=O)C(=O)N3CCCC3)c3cc(Br)ccc32)c2ccc(Br)cc12`, the growth was 58.1%.

Consider `CCCCCCCOc1cccc(/C=C2\N=C3SCCCN3C2=O)c1`, for which the growth is 139%.

Turning to `COc1ccc(NC(=O)c2sc3c(=O)[nH]c(C(F)(F)F)nc3c2C)cc1`, the growth was 102%.
